Experimental findings from PubChem BioAssay are described below.

Test [1] can be described thus: rapamycin-like changes in RPL19A-GFP expression – cell-based, S. cerevisiae, multiplex flow cytometry, primary screen (AID 1862; in the data active means percent of DMSO control GFP below about 86%;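 further: lower values mimic rapamycin by blocking the RPL19A rise seen in DMSO cells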). To be noted: S. cerevisiae RPL19A-GFP strain, flow cytometry fluorescence, 3 h; at 10 µM; stronger effect = lower value. (In general: Flow cytometry measures light scatter and fluorescence of single cells or particles in a stream.)
The nature of test [2]: TOR pathway GLN3 branch reporter MEP2-GFP changes – S. cerevisiae, multiplex flow cytometry, primary screen (AID 1867;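 active means GFP response, as percent of the DMSO control, above the screen-wide mean plus 3 SD, about 139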;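 further: median GFP channel fluorescence of barcode-gated MEP2-GFP cells measured by flow cytometry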). To be noted: S. cerevisiae MEP2-GFP strain, 3 h, at 10 µM, stronger effect = higher value, 100% means same as DMSO wells.
A short description of test [3]: TOR pathway RTG branch CIT2 reporter changes – S. cerevisiae, GFP fusion, multiplex flow cytometry, primary screen (AID 1870;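 active means percent response above a set limit, the screen-wide mean plus 3 SD, cut at about 130% in these data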;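 further: barcoded CIT2-GFP strain pooled with four other GFP strains with rapamycin as positive control; median GFP fluorescence per well over plate mean of DMSO wells so 100% = DMSO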). Conditions: S. cerevisiae CIT2-GFP expression, 3 h, at 10 µM, stronger effect = higher value.
Test [4] in a line: TOR pathway LAP4-GFP level changes – S. cerevisiae, multiplex flow cytometry, primary screen (AID 1873;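 active means GFP signal, as percent of the solvent control, above the screen mean plus 3 SD, about 149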). To be noted: S. cerevisiae LAP4-GFP expression, 3 h, at 10 µM, stronger effect = higher value.
A short description of test [5]: yeast AGP1-GFP level changes, GLN3 branch – cell-based, multiplex flow cytometry, S. cerevisiae, primary screen (AID 1887;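 active means GFP signal above the screen-wide mean plus 3 SD, that is over about 124.5% of the solvent control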;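 further: AGP1-GFP fusion strain of S. cerevisiae within a five-strain barcoded multiplex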). Conditions: 3 h, at 10 µM, stronger effect = higher value.
Test [6] can be described thus: reduced mouse 2C T cell binding to pMHC/ICAM-1 vesicles – MLPCN validation set, flow cytometry, LFA-1/ICAM-1 modulator project, pilot screen (AID 2523;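 active means response below a set limit, under 55% cells CD8-positive and vesicle-bound, and CD8 cells' 90th-percentile brightness under 279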;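 on vesicle binding response: mean PE anti-B7-1 fluorescence of CD8+ cells relative to row control; 100% = QL9-loaded vesicles with DMSO vehicle in the same plate row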). Conditions: 2C mouse CD8+ T cells, at 7 µM, stronger effect = lower value; double positive events: measured here: CD8+/vesicle+ event percentage.
Test [7] deals with Integrin beta-1 (Homo sapiens) + Integrin alpha-4 (Homo sapiens) (UniProt P13612+P05556). As to the kind of experiment: alpha4beta1 integrin LIBS antibody binding reduction – U937 cells, HUTS-21 mAb, flow cytometry, validation set, VLA-4 allosteric modulator project, pilot screen (AID 2674;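 active means inhibition above 50%, about 3 SD of the validation set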;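 further: antibody binding induced by the VLA-4 ligand LDV present at three times its Kd; 0% = LDV ligand with antibody and no compound and 100% = antibody without LDV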). To be noted: HUTS-21 LIBS mAb binding, at 6.7 µM, stronger effect = higher value, binding induced by LDV ligand.
Integrin beta-1 (Homo sapiens) + Integrin alpha-4 (Homo sapiens), sequence (P05556 whole entry, looked up): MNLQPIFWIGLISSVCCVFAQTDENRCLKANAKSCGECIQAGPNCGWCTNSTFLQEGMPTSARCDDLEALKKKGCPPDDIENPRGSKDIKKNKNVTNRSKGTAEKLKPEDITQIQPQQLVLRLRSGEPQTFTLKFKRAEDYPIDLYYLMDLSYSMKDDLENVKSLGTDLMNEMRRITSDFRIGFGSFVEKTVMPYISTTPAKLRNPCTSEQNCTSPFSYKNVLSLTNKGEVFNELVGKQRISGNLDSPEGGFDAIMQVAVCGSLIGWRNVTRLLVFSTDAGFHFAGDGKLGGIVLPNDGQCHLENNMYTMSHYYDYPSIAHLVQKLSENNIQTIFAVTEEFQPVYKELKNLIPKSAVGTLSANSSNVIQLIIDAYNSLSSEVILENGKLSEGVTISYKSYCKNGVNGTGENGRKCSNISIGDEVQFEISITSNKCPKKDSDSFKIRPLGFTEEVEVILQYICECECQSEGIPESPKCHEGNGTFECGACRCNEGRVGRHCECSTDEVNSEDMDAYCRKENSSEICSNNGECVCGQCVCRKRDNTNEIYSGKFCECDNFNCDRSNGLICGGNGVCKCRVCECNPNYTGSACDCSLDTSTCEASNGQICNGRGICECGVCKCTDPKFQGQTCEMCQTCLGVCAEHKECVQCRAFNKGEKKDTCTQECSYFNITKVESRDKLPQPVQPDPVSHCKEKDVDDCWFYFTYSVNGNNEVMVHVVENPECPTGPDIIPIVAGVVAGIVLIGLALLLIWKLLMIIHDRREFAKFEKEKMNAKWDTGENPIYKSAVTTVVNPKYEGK
Integrin beta-1 (Homo sapiens) + Integrin alpha-4 (Homo sapiens), sequence (P13612 whole entry, looked up): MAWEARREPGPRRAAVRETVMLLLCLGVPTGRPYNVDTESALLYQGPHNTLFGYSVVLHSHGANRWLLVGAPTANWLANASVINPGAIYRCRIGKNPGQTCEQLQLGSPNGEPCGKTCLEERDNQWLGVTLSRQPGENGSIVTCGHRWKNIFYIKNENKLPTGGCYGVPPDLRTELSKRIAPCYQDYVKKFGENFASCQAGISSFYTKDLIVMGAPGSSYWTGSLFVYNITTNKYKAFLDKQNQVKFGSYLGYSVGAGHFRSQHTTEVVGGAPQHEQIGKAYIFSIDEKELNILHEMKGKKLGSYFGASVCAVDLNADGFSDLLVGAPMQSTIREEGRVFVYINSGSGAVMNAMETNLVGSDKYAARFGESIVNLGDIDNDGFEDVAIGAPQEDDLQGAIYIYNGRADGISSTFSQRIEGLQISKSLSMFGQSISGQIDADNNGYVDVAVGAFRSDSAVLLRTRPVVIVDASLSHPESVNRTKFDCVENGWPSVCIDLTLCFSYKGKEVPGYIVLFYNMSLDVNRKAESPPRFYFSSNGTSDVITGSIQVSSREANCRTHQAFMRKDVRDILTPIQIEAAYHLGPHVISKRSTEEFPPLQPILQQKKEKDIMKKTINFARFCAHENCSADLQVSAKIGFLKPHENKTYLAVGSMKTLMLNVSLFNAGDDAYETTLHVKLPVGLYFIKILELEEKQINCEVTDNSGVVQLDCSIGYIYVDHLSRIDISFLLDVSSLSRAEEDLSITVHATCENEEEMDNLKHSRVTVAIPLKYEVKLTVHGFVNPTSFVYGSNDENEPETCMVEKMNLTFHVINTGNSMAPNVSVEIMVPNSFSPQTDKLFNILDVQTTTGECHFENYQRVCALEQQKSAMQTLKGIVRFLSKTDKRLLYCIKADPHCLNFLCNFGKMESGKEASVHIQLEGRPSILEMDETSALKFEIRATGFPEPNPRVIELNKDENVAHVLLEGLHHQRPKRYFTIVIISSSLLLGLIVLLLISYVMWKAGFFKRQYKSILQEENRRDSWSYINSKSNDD

Test [8] can be described thus: calorie-restriction mimetic ROS inhibitors, yeast – validation compound set, pilot screen (AID 2706;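 active means superoxide response below 65% of plate, a cut near 3 SD across the whole screen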;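 further: yeast exposed to compound for one week at 30 degrees C before staining; 100% = mean of all compound wells on the same plate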). Conditions: S. cerevisiae aging, superoxide DHE fluorescence; at 10 µM; stronger effect = lower value.
The target in test [9] is Beta-adrenergic receptor kinase 1 (Homo sapiens) (UniProt P25098). The test can be described thus: GRK2 binders displacing RNA aptamer, biochemical, validation, human GRK2, bead flow cytometry (AID 488806). To be noted: bead-bound GRK2, FAM-aptamer displacement, at 10 µM, stronger effect = higher value.
Beta-adrenergic receptor kinase 1 (Homo sapiens), sequence (P25098 whole entry, looked up): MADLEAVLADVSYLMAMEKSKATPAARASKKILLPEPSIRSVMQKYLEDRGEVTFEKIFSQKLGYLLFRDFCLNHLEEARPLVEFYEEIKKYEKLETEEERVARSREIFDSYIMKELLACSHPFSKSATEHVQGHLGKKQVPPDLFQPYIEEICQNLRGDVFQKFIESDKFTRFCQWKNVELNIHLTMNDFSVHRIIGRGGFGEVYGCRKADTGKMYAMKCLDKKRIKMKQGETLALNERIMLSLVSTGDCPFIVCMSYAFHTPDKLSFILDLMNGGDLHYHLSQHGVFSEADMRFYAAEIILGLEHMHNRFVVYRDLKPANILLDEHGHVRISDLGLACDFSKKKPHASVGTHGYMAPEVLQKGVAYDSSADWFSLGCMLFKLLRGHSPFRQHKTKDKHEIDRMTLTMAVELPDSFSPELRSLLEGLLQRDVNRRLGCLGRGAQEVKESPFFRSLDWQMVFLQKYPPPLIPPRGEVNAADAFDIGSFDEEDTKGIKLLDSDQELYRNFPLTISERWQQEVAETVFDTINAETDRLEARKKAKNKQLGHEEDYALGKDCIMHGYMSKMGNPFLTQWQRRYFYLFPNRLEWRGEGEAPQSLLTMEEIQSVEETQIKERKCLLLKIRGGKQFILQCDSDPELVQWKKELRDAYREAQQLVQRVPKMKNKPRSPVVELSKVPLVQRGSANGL
Test [10] addresses Beta-2 adrenergic receptor (Homo sapiens) (UniProt P07550). As to the kind of experiment: agonist-induced loss of surface beta2AR – cell-based, FAP fluorogen, flow cytometry, validation set, pilot screen (AID 504459;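 active means percent response above 42, roughly 3 SD of non-fluorescent test compounds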;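 further: agonist-driven loss of surface beta2AR via internalization measured by FAP dye flow cytometry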). Conditions: Am2.2-beta2AR cells, at 10 µM, stronger effect = higher value.
Test [11] concerns the target AP-2 complex subunit beta (Homo sapiens) (UniProt P63010). The test can be described thus: beta-arrestin/AP2 interaction blockers – biochemical, validation set, GST-AP2 beads, flow cytometry, pilot screen (AID 504541;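 active means inhibition above 54%, about 3 SD of non-fluorescent compounds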;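 further: AP2 carries R879A mutation and is captured from E. coli lysate; bead-bound FITC arrestin peptide fluorescence measuring arrestin peptide binding to AP2; 0% = DMSO wells and 100% = excess unlabeled arrestin peptide control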). Conditions: FITC arrestin peptide, at 10 µM, stronger effect = higher value, AP2 beta2 appendage fragment, R879A mutant.
Test [12] in a line: cytosolic pH regulators acting via V-ATPase – S. cerevisiae, pHLuorin, HTS validation (AID 504600; in the data active means response above about 15%;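 further: plate controls were DMSO for no effect and reference compound for full effect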). Conditions: V-ATPase proton transport, at 10 µM, stronger effect = higher value.
The subject of test [13] is anti-desmoglein-3 scFv antibody binding to human DSG3. The test can be described thus: blockers of pathogenic pemphigus antibody–desmoglein-3 binding – biochemical, validation compound set, bead-based, flow cytometry, pilot screen (AID 588368;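 active means binding below the plate cutoff, the plate median minus 3 SD, with a reading above zero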;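 further: signal is the median channel fluorescence of bead-bound GFP antibody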). To be noted: Protein G beads, DSG3-Fc, scFv-GFP binding, at 10 µM, stronger effect = lower value.
Test [14] can be described thus: Nile Red efflux blockade in pump-expressing yeast – validation compound set, multiplex, phenotypic, pilot screen (AID 588506;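 active means efflux inhibition above 0.42, the validation set average plus 4 SD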;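 further: Nile Red retained in cells so higher fluorescence means more efflux inhibition; 0 = negative control wells and 1 = enniatin B 25 µM full block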). Conditions: S. cerevisiae pump-expressing triplex, Nile Red efflux flow cytometry; at 10 µM; stronger effect = higher value; the pumps come from Candida albicans.
Test [15] deals with ATP-binding cassette sub-family B member 6 (Homo sapiens) (UniProt Q9NP58). As to the kind of experiment: blockers of ABCB6-driven porphyrin uptake – K562-ABCB6 cells, flow cytometry, validation set, pilot screen (AID 588550;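 active means inhibition above the screen-wide mean plus 3 SD, about 51%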;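 further: 0% = DMSO wells and 100% = benzethonium chloride 70 µM positive control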). To be noted: K562-ABCB6 porphyrin accumulation, 1 h, at 10 µM, stronger effect = higher value.
ATP-binding cassette sub-family B member 6 (Homo sapiens), sequence (Q9NP58 whole entry, looked up): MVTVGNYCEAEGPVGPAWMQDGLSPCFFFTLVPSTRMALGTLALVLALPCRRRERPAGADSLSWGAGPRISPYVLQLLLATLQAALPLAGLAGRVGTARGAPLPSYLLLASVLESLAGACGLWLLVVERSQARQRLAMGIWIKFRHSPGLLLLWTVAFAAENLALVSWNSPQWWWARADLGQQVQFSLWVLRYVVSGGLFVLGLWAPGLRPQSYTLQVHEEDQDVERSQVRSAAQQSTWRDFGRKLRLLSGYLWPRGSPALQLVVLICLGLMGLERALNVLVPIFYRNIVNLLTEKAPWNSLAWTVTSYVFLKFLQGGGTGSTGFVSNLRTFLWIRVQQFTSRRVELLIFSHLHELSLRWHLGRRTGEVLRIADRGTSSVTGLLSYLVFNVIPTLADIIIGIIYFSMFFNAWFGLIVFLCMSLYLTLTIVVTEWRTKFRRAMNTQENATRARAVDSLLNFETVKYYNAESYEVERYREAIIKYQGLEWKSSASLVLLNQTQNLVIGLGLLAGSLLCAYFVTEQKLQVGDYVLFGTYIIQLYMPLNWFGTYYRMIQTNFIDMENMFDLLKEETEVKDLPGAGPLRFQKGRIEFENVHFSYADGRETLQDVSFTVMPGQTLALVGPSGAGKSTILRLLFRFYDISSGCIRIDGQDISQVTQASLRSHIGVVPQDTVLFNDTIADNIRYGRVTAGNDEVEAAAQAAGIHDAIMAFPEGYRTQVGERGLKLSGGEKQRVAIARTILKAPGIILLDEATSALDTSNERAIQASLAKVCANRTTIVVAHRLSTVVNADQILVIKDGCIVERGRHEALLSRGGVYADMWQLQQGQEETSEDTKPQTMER
A short description of test [16]: AML differentiation inducers, ER-HoxA9 marrow cells – cell-based, GFP/MAC1 double positive, flow cytometry, validation set, primary screen (AID 588685;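 active means differentiation response of at least 50%, scaled between solvent and reference control, from cells with both markers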;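 further: compound exposure lasts four days before antibody staining and flow analysis; 0% = DMSO wells and 100% = 5 µM fulvestrant positive control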). To be noted: stronger effect = higher value, normalized: vehicle 0, fulvestrant 100.

Records with an inconclusive call do not appear. Activity calls are given as the source filed them.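 How the source made its calls, unless noted: active means aptamer binding inhibition above 30%, about 3 SD of noise from non-fluorescent compounds; inactive means inhibition at or below 30%.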

Beta-2 adrenergic receptor (Homo sapiens), sequence (P07550 whole entry, looked up): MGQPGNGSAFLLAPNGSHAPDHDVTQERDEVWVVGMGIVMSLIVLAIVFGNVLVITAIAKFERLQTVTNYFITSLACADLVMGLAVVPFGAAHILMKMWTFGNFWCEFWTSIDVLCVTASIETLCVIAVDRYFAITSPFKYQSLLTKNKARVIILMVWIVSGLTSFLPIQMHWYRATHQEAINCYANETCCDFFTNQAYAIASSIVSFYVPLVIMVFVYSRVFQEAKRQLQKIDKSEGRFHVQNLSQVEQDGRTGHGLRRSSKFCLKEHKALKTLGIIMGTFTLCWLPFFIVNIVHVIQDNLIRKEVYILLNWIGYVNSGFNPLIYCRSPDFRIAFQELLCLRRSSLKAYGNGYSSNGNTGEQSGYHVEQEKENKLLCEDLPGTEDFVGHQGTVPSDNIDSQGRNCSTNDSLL
AP-2 complex subunit beta (Homo sapiens), sequence (P63010 whole entry, looked up, the tested form may be a part, one chain of several): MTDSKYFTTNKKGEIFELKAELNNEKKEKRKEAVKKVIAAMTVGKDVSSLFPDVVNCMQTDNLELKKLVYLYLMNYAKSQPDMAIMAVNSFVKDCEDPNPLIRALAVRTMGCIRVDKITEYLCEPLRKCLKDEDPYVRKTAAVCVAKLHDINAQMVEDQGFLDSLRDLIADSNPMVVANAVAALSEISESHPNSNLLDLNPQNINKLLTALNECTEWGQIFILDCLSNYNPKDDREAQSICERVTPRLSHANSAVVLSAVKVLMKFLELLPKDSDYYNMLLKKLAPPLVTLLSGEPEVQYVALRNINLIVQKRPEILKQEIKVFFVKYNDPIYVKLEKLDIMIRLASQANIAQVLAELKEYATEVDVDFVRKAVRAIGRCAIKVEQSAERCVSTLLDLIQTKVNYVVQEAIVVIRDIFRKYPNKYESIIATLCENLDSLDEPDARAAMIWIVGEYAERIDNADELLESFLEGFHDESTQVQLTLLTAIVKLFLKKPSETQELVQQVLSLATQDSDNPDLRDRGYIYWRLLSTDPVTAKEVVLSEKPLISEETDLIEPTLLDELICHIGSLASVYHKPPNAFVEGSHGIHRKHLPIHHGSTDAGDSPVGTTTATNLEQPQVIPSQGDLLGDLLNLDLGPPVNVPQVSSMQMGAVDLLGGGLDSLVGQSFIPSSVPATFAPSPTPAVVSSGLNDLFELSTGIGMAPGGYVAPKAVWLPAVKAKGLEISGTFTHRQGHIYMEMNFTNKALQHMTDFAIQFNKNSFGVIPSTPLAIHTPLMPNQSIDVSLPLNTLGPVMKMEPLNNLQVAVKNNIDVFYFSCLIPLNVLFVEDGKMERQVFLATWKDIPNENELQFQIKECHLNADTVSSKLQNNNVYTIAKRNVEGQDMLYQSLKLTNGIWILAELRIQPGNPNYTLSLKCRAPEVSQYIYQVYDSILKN

As a reminder, the inhibition is the relative decrease from the control value, in per cent. Consider `CSCC[C@H](NC(=O)Nc1ccc(C)cc1C)C(=O)O`, for which the percent of DMSO control GFP in test [1] was 99.3% (inactive). Besides, the GFP response vs DMSO in test [2] is 103% (inactive); in [4], 95.7% (inactive). In addition, the percent response of DMSO control in [3] was 99.6% (inactive). The GFP response, % of DMSO in test [5] is 96.5% (inactive). In [6], this compound displayed a double positive events of 56.7%. Besides, the vesicle binding response in test [6] is 178% (inactive). The inhibition was 3.67% (inactive) in test [7], 6.83% (inactive) in [11] and 7% (inactive) in test [15]. In test [8], the superoxide response (% of plate) was 101% (inactive). Moreover, the aptamer binding inhibition in test [9] is 6% (inactive). Besides, the response in [10] was 3.91% (inactive); in [12], -0.26% (inactive). Also, the binding (% of control) in test [13] was 94.5% (inactive). Further, in [14], the efflux inhibition (fraction of control) was -0.17 (inactive). The differentiation response in test [16] was -7.2% (inactive).
`N#C/C(=C\c1ccc(O)c(O)c1)C(=O)NCCCc1ccccc1`: in test [1], the percent of DMSO control GFP is 102% (inactive). Further, the GFP response vs DMSO in [2] is 101% (inactive); in test [4], 108% (inactive). In addition, the percent response of DMSO control in test [3] is 98.3% (inactive). Also, the GFP response, % of DMSO in [5] is 116% (inactive). Further, in test [6], the double positive events is 62.1%. Besides, the vesicle binding response in [6] is 206% (inactive). Moreover, the values for the inhibition in test [7], in [11] and in test [15] were -13% (inactive), 25.2% (inactive) and -1% (inactive), respectively. In addition, the superoxide response (% of plate) in test [8] was 93.6% (inactive). Moreover, the aptamer binding inhibition in test [9] was -1% (inactive). The values for the response in test [10] and in [12] were 13.4% (inactive) and -4.8% (inactive), respectively. In addition, the binding (% of control) in [13] was 103% (inactive). In addition, in test [14], the efflux inhibition (fraction of control) was 0.08 (inactive). The differentiation response in test [16] was 3.88% (inactive).
On to `O=C(Cc1c[nH]c2ccccc12)OCCOC(=O)Cc1c[nH]c2ccccc12`, for which the percent of DMSO control GFP in [1] was 104% (inactive). Further, the GFP response vs DMSO in [2] was 96.6% (inactive); in test [4] it was 100% (inactive). Further, in test [3], the percent response of DMSO control is 110% (inactive). Further, the GFP response, % of DMSO in test [5] is 101% (inactive). In [6], this compound yielded a double positive events of 60.9%. For the same compound, the vesicle binding response in [6] was 111% (inactive). The inhibition is -3.77% (inactive) in test [7], -12.4% (inactive) in test [11] and -4% (inactive) in test [15]. Moreover, the superoxide response (% of plate) in test [8] is 103% (inactive). For the same compound, the aptamer binding inhibition in test [9] is -1% (inactive). For the same compound, the response was -3.51% (inactive) in test [10] and 1.88% (inactive) in test [12]. Besides, in test [13], the binding (% of control) was 99.6% (inactive). In test [14], the efflux inhibition (fraction of control) is -0.12 (inactive). For the same compound, the differentiation response in test [16] was -4.57% (inactive).
Regarding `CCCCCC(O)c1cccc(OCc2ccc3ccccc3n2)c1` (stereo not drawn), the percent of DMSO control GFP in test [1] is 101% (inactive). Also, the GFP response vs DMSO in test [2] is 97.6% (inactive); in [4], 130% (inactive). In addition, in [3], the percent response of DMSO control was 99% (inactive). In addition, the GFP response, % of DMSO in test [5] is 109% (inactive). For the same compound, the double positive events in test [6] amounted to 65.2%. For the same compound, in test [6], the vesicle binding response was 227% (inactive). Moreover, the inhibition is 22.7% (inactive) in [7], 6.94% (inactive) in test [11] and 5% (inactive) in test [15]. The superoxide response (% of plate) in test [8] is 110% (inactive). For the same compound, the aptamer binding inhibition in test [9] is 2% (inactive). Also, the response in test [10] is -42.6% (inactive); in [12] it was 1.82% (inactive). Also, in [13], the binding (% of control) is 92.4% (inactive). The efflux inhibition (fraction of control) in test [14] was 0.04 (inactive). Also, the differentiation response in test [16] is -8.93% (inactive).
